Sampled rows, rich in hits. Any-hit rate of the full collection: about 3.7%.
ClpP mod: qHTS Assay for Activators of ClpP. ATP-dependent Clp protease proteolytic subunit (Bacillus subtilis (strain 168)), P80244. purified B. subtilis ClpP, FRET peptide cleavage, 20 min. Potency, µM (series often up to 57.5 µM), without a hit: at the top dose activity change, negative = active. 1.9% of 340,000 active. AID 651965, 2013; active = well fitted falling curve with a large enough effect; inconclusive = small, poorly fitted or top-dose-only effect; inactive = no such curve, though single readings can be large or run the other way; also: potency is read from the fitted curve at half-maximal effect; the source files actives as falling curves though it sought activators and does not explain the sign; nearly all actives have a fitted effect of over 65% in size
Target sequence (P80244 whole entry, looked up): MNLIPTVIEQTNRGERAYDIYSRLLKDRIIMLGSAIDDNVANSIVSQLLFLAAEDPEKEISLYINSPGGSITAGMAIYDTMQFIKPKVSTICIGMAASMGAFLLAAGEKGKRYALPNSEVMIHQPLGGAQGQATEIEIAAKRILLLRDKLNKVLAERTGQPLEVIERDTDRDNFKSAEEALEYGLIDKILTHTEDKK
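FRET quenching reversal measured ClpP activation: 10 microg/mL B. subtilis ClpP at pH 8 with the FRET-FV decapeptide, read at 430 nm after 320 nm excitation. The 20-min minus 0-min signal was scaled between DMSO/no-enzyme wells and ADEP (5.8 microM final).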
A549 viability: Nrf2 qHTS screen for inhibitors: counterscreen for cytotoxicity | A549 ARE-Fluc cells, CellTiter-Fluor viability, 18-24 h | 0.16% of 390,000 active | Potency, µM (doses to about 46 µM), inactives show top-dose activity change, negative = cytotoxicity, hits mostly inhibitors | AID 504648, 2011; also: potency is read from the fitted curve at half-maximal effect; % is scaled to controls: 0 for no effect and ±100 for the full control effect
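Cytotoxicity counterscreen: CellTiter-Fluor fluorescence was measured in A549 ARE_Fluc cells after 18-24 h of compound exposure in a concentration series. The subsequent BugLite luminescent read reports ARE-luciferase activity.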
Nrf2 ARE act: qHTS of Nrf2 Activators | Potency, µM (series often up to 46.1 µM), inactives show top-dose activation, actives largely listed as activators | AREc32 ARE-luciferase reporter (MCF7-derived line), luminescence, 24 h | 0.31% of 410,000 active; also: potency is read from the fitted curve at half-maximal effect; % of control where 0% means no effect; nearly all actives have a fitted effect of over 65% in size
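Cells of the AREc32 ARE-luciferase line are plated in OPTI-MEM containing 5% FBS and left overnight at 37 deg C. Compounds are pinned in, incubation continues 24 hr, and firefly luciferase signal is then measured.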
p53 reactivator: qHTS assay for re-activators of p53 using a Luc reporter; H1299 p53-A138V BP100-luciferase reporter, luminescence, 24 h; Potency, µM (doses to about 92.2 µM), for inactives: at the top dose activity change, positive = activation, hits mostly activators; 0.063% of 320,000 active; also: potency is read from the fitted curve at half-maximal effect; % of control where 0% means no effect; nearly all actives have a fitted effect of over 45% in size
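H1299 (p53-null), stable ts p53-A138V + BP100-Luc; 1000 cells/well, Opti-MEM/10% FBS; cpd 4 pt, 1:5; 24 h, 37 deg C, 5% CO2; detection reagent 10 min RT; luminescence.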
Nrf2 block: Nrf2 qHTS screen for inhibitors. A549 ARE-Fluc reporter, luciferase luminescence, 18-24 h. Potency, µM (top dose mostly 46 µM), for the others: top-dose activity change, negative = inhibition, actives largely listed as inhibitors. 2.1% of 360,000 active. AID 504444, 2011; also: potency is read from the fitted curve at half-maximal effect; % is scaled to controls: 0 for no effect and ±100 for the full control effect; nearly all actives have a fitted effect of over 60% in size
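A549 ARE_Fluc cells (5000/well, 5% FBS OPTI-MEM) pre-incubated 2 h, then treated with compounds 18-24 h at 37C/5% CO2 in concentration-response. CellTiter-Fluor viability read first; BugLite luciferase luminescence after 15 min at room temperature gives Nrf2 activity.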
miR-21 act: qHTS Assay for Modulators of miRNAs and/orActivators of miR-21. HeLa miR-21 FLuc reporter, luciferase, 48 h. Potency, µM (doses to about 38.3 µM), for the others: at the highest dose activity change, positive = activation, hits mostly activators. 340,000 tested, under 10 active;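 also: % of control where 0% means no effect; miR-21 action dims this reporter so a rising signal means less miR-21 action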
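HeLa miR-21-FLuc reporter line, endogenous miR-21; 2000 cells/well in DMEM/10% FBS; compound titration up to ~40uM final, 48 h, 37 degree Celsius; luciferase detection reagent, 15 min lysis, CCD luminescence.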
* hit, by the source's call. Unless noted, calls follow the shape of the dose curve; as a rule, active = well fitted curve in the direction sought with a large enough effect; inconclusive = small, poorly fitted or top-dose-only effect, or another doubt; inactive = no such curve, though single readings can be large; an effect the other way counts as inactive or inconclusive.

`Cc1cc(C(=O)CSc2nc3ccc(Cl)cc3[nH]2)c(C)n1CC1CCCO1` (stereo not given) gave ClpP mod -1%, A549 viability -27%, Nrf2 ARE act 4%, p53 reactivator 14%, Nrf2 block 13µM* and miR-21 act 17%.
Cc1cc(C(=O)COc2ccccc2C(N)=O)c(C)n1CC1CCCO1 (stereo not given) was read as ClpP mod -1%, A549 viability -14%, Nrf2 ARE act 1%, p53 reactivator 10%, Nrf2 block 4.6µM* and miR-21 act 20%.
`Clc1nc(NCc2cccs2)c2[nH]cnc2n1` gave ClpP mod 0%, A549 viability -2% and Nrf2 block 23µM*.
`Cc1ccc(C(=O)Nc2ccccc2C(=O)OCc2cc(=O)n3nc(C(C)C)sc3n2)cc1` gave ClpP mod 3%, A549 viability 0%, Nrf2 ARE act -1% and miR-21 act -1%.
For COc1cccc(NC(=O)COC(=O)C2CC2)c1 the results were ClpP mod -2%, A549 viability 0%, Nrf2 ARE act 1%, p53 reactivator 9% and Nrf2 block 19%.
For Cc1ccc(NS(=O)(=O)c2c(C)nc3sc(C)c(C)n3c2=O)cc1F the results were ClpP mod -12%, A549 viability 1%, Nrf2 ARE act 3%, Nrf2 block 21µM* and miR-21 act 3%.
For CC(C)(C)OC(=O)N1CCC(c2c(C(=O)NCCN3CCC(Cc4ccccc4)CC3)cnn2-c2cccc(Cl)c2)CC1 the results were ClpP mod -2%, A549 viability inconclusive, Nrf2 ARE act 8%, Nrf2 block inconclusive and miR-21 act inconclusive.
For CCC(=O)Nc1c(C#N)c2nc3ccccc3nc2n1C1CCCCC1 the results were ClpP mod -19%, A549 viability -2%, Nrf2 ARE act 0%, p53 reactivator -9%, Nrf2 block 9% and miR-21 act -2%.
Screening Cc1cc(C)nc(SCc2cc(=O)c(OC(=O)c3ccc(S(=O)(=O)N(C)C)cc3)co2)n1 returned ClpP mod 2.8µM*, A549 viability 0%, Nrf2 ARE act 0%, p53 reactivator -7%, Nrf2 block 3% and miR-21 act -8%.
Screening COCCNC(=O)CSc1ccc(-c2nc3ccccc3[nH]2)cn1 returned ClpP mod 4%, A549 viability -7%, Nrf2 ARE act 3%, Nrf2 block 13% and miR-21 act -8%.
For Cc1ccc(O)c(-n2nc3ccccc3n2)c1 the results were A549 viability 1%, Nrf2 ARE act 4%, p53 reactivator 19%, Nrf2 block 11% and miR-21 act -64%.
For COc1ccc2cc(/C=N/NC(=O)c3ccc(CN(c4cccc(Cl)c4Cl)S(C)(=O)=O)cc3)c(Cl)nc2c1 the results were ClpP mod 18µM*, A549 viability -10%, Nrf2 ARE act 2%, p53 reactivator 1%, Nrf2 block inconclusive and miR-21 act 4%.
COc1ccccc1NNC(=O)c1cc(C(C)(C)C)nn1Cc1ccccc1 was read as A549 viability 1%, Nrf2 ARE act 5%, p53 reactivator 19%, Nrf2 block inconclusive and miR-21 act -27%.
`Cc1sc(C2C(C#N)=C(N)N(c3ccc(Cl)cc3)C3=C2C(=O)CCC3)cc1CN1CCOCC1` (stereo not given) gave ClpP mod -4%, A549 viability -3%, Nrf2 ARE act 3% and miR-21 act 3%.

Compound activity as filed in PubChem BioAssay.
